This is one part of a sample in which hits are shown more often than they occur.
Pf Dd2 growth – inhibitors of Plasmodium falciparum Dd2 growth; AID 1347417; Potency, µM (series often up to 28.9 µM), usual class: inhibitors; 120,000 tested, 4.3% active; P. falciparum Dd2 growth, SYBR Green, 72 h; active = well fitted inhibition curve with a large enough effect; note: nearly all actives have a fitted effect of over 65% in size
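Infected erythrocytes (Dd2, 0.3% parasitemia, 2.5% hematocrit final) are added to compound in RPMI-1640/Albumax II medium, grown 72 h at 37C in low oxygen, then lysed with saponin/Triton-X containing SYBR Green and read by fluorescence.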
Of the large screens only hits and unclear results are named; the others gave an inactive call; ! = a repeat was not active.

CCCc1ncncc1C(=O)N1C[C@@H](C)[C@](O)(C2CC2)C1	none
COc1ccc(-c2csc(=Nc3ccccc3)n2CCO)cc1F	none
Cc1ccc(CNC(=O)CCC(=O)N2CCSc3ccccc32)cc1	none
Cc1ccc(C)c(N2CCN(C(=O)c3ccc4c(=O)n(CCc5ccccc5)c(=O)[nH]c4c3)CC2)c1	none
COc1ccccc1CN1CCC(n2cc[nH]c2=O)CC1	none
CCCNC(=O)c1c(NC(=O)c2ccccc2)sc2c1CCC(C(C)(C)C)C2 (stereo not drawn)	Pf Dd2 growth 11µM
CC(C)(C)c1ccc(-n2ncc3c2CCCC3NC(=O)Cc2n[nH]c(=O)[nH]2)cc1 (stereo not drawn)	none
Cc1nc(CN2C[C@H](C(=O)N3CCN(CCO)CC3)C[C@@H]2c2ccc(F)cc2)cs1	none
CCN(CC)Cc1cnc2c(C(=O)Nc3ccc(Cl)cc3C)cnn2c1	none
CCc1nc(NC(=O)C2c3ccccc3C(=O)N(CCOC)C23CCCC3)sc1C (stereo not drawn)	Pf Dd2 growth 2µM
CCOC(=O)C1=CN(CC(=O)Nc2ccc(C)c(C)c2)S(=O)(=O)N=C1C	none
O=C(NCc1ccncc1)c1cc(C2CC2)nc2c1c(C1CCCN1)nn2-c1ccccc1 (stereo not drawn)	Pf Dd2 growth 8.9µM
Cc1cccc(OCc2nnc(-c3ccccc3)o2)c1	none
COc1ccc(N2CCN(C(=O)Nc3nc(C)ns3)CC2(C)C)cc1	none
CCn1ccc(C(=O)N2CCC3(CC2)NCCc2c3[nH]c3ccccc23)n1	none
COc1cccc(-c2cc3c(=O)n(CCNC(=O)c4ccc(Cl)cc4)ccn3n2)c1	none
O=C(NC1CCCC1)N1CCC(c2noc(C3CC3)n2)C1 (stereo not drawn)	none
Cc1ccc(-n2nc(C(=O)N3CCN(c4cc(Cl)ccc4C)CC3)c(=O)n(C)c2=O)cc1	Pf Dd2 growth 10µM
COc1cccc(C(=O)NC(c2ccc(Cl)cc2)c2cc(Cl)c3cccnc3c2O)c1 (stereo not drawn)	Pf Dd2 growth 3.2µM
c1ccc([C@@H]2CN(Cc3cccnc3)C[C@H]2COc2ccncc2)nc1	none
O=C(c1cc(-c2cccnc2)c2nncn2n1)N1CCOCC1	none
O=C(c1ccccc1Cl)N1CCC2(C1)C(=O)N(CCc1ccccc1)c1ccccc12 (stereo not drawn)	none
COCCN1C(=O)c2ccccc2C(C(=O)NCC(C)C)C12CCCC2 (stereo not drawn)	none
CN(C)C[C@@H]1CN(c2ncccn2)C[C@H]1NC(=O)c1cccc(F)c1	none
COc1cc(CNCC2CCOCC2)ccc1OCC(O)CN(C)C1CCCCC1 (stereo not drawn)	Pf Dd2 growth 12.6µM
COc1ccccc1CN1C[C@@H]2C(=O)N(Cc3ccc4c(c3)OCO4)C(=O)[C@@H]2C1	none
CCOc1ccc(CCNC(=O)CCc2c(C)nc3c(c(C)nn3-c3ccc(C)c(C)c3)c2C)cc1	none
CN1CCc2nc3sc(C(=O)Nc4cccc(C#N)c4)c(N)c3cc2C1	none
CN(C)C[C@@H]1CN(c2ncccn2)C[C@H]1NC(=O)c1cnn(C)c1	none
Cn1cccc1C(=O)NC1CCCN(c2cc(-c3ccc(Cl)cc3)[nH]n2)C1 (stereo not drawn)	none
NC(=O)C1CCN(c2cc(-c3noc([C@@H]4CCCN4Cc4ccccc4F)n3)ccn2)CC1	none
COc1ccc(C2CC(=O)Nc3c2c(C)nn3-c2nc(C)cc(C)n2)c(OC)c1OC (stereo not drawn)	none
Cn1nc(C(=O)N2CCN(c3ccccc3F)CC2)c2c1-c1ccccc1SC2	none
COc1ccccc1CN1COc2ccc3c(oc(=O)c4ccccc43)c2C1	Pf Dd2 growth 0.56µM
CNC(=O)[C@@H]1CN(S(C)(=O)=O)C[C@H]1COC	none
O=C(c1ccc(OC(F)(F)F)cc1)N1CCN(c2cc(-c3ccccc3)[nH]n2)CC1	none
Cc1nn(CC(=O)NCc2ccccc2Cl)c(=O)c2nn(-c3ccccc3)c(C)c12	none
CC(C)CN1C(=O)c2ccccc2C(C(=O)NC(C)C)C12CCCC2 (stereo not drawn)	none
COC[C@H]1CCCN1Cc1cn(Cc2ccccc2)nc1-c1cc2ccccc2o1	Pf Dd2 growth 7.9µM
CC(C)C[C@@H]1N[C@H](C(=O)NCc2ccccc2)Cc2cn(Cc3cccnc3)c3cccc1c23	none
CCCCCN(CCC(=O)NCCCOC)C(=O)c1ccoc1	none
CC(=O)c1ccc(N2CCN(C(=O)CCCn3c(=O)[nH]c4ccsc4c3=O)CC2)cc1	none
CC(=O)N1CCC(NC[C@@H]2C=C(C)[C@H](Cc3nc4ccc(F)cc4[nH]3)C[C@H]2C(C)C)CC1	Pf Dd2 growth 11µM
O=C(O)COc1ccc(-c2nccc3c2C(=O)N(Cc2cccc(C(F)(F)F)c2)CC(COc2ccc(OC(F)(F)F)cc2)O3)cc1 (stereo not drawn)	none
Cc1ccc(-n2nc(C(=O)N3CCN(c4ccccc4F)CC3)c(=O)n(C)c2=O)cc1	none
Cc1ncoc1C(=O)N1CCc2nnc([C@@H]3C[C@@H](O)CN3C(C)C)n2CC1	none
C[S+](=O)([O-])N1CCC(Cn2ccc3c(N4CCOCC4)nc(-c4ccncc4)cc32)CC1	none
O[C@H]1CC[C@@H](Cc2cc(-c3ccc(F)cc3)on2)O[C@@H]1CNC1CCNCC1	none
CCN(CC)CCNC(=O)C1CCN(c2nn3cc(-c4ccc(F)cc4)nc3s2)CC1	none
Cc1cccc(Nc2nc(-c3ccccc3)nc3ccccc23)c1	none
Cc1cc(F)ccc1OC1CN(Cc2ccc(C(F)(F)F)cc2)C1	none
COc1ccc(CNc2nc3c(S(=O)(=O)c4ccccc4)nnn3c3ccc(Cl)cc23)cc1	none
COc1cc(OC)cc(C(=O)NCC2CCCN(C(=O)C3=C(C)OCCO3)C2)c1 (stereo not drawn)	none
COc1cc(NC(=O)CN2C(=O)C(c3ccccc3)=NC23CCCC3)cc(OC)c1OC	none
Cc1ccccc1CN1Cc2nc(N3CCCC3)ccc2OCC1=O	Pf Dd2 growth 10µM
COc1ccc(-c2cn3c(n2)sc2cc(C(=O)Nc4c(C)cccc4C)ccc23)cc1	none
COC1CN(c2cccc(F)c2)C12CCN(C(=O)NC(C)(C)C)CC2 (stereo not drawn)	none
COc1ccc(-c2cn3c(n2)sc2cc(C(=O)Nc4ccc(C)cc4C)ccc23)cc1	none
COc1ccc(Cl)cc1-c1ccc2c(c1)C(=O)N1CCN(C(=O)CN)C[C@H]1C(=O)N2	none
Cc1cccc(C(=O)N2CCC3(CCC(=O)N(C(C)C(=O)O)C3)CC2)c1 (stereo not drawn)	none
CC1=C[C@@H](CNC2CCOCC2)[C@H](C(C)C)C[C@H]1Cc1nc2ccccc2[nH]1	none
CC(C)N1C[C@H](O)C[C@H]1c1nnc2n1CCN(C(=O)c1ccco1)CC2	none
COc1ccc(-c2cn3cccnc3n2)cc1NC(=O)c1ccccc1C(F)(F)F	none
COc1ccc2[nH]c3c(c2c1)CCN(C)C31CCN(C(=O)C2CCC2)CC1	none
O=C(c1ccc(C(F)(F)F)cc1)N1CCn2c(nn(-c3ccncc3)c2=O)C1	none
O=C1NCCCCCCN(C(=O)Cc2cccc(F)c2)[C@H]2CCC[C@@H]12	none
O=C(c1ccc(Cl)nc1)N1CCC2(C1)C(=O)N(CCc1ccccc1)c1ccccc12 (stereo not drawn)	Pf Dd2 growth 13µM!
O=C(C1CC1)N1C[C@@H]2OCC(=O)N(Cc3cccnc3)[C@@H]2C1	none
COCCNC(=O)c1ccc2c(c1)N(C)C(CC(=O)NC(C)C)CO2 (stereo not drawn)	none
COc1ccc(NC(=O)Cn2cc(C(=O)C3CC3)c3ccccc32)cc1	none
N#CC1=C(N)N(c2ccc(Cl)cc2)C2=C(C(=O)CCC2)C1c1cc(CN2CCOCC2)cs1 (stereo not drawn)	Pf Dd2 growth 13µM
O=C(c1ccc(C(F)(F)F)cc1)N1CCC(N2CCCOC2=O)CC1	none
Cn1nc(C(=O)N2CC(C)(C)C(C)(O)C2)cc1-c1cccs1 (stereo not drawn)	none
